ChEMBL document CHEMBL3433997, “St. Jude Leishmania screening dataset” (2016)

Each compound was assayed against Solute carrier family 2, facilitated glucose transporter member 1 (Homo sapiens) (UniProt P11166) (assay: ST_JUDE_LEISH: Cytotoxicity at 2uM final concentration against transgenic Leishmania Mexicana promastigotes LmGLUT1 that are glucose transport deficient and complemented with the human glucose transporter GLUT1. Activity is measured by DNA content using SYBR green in vitro).
Assay type: functional

Sequence of Solute carrier family 2, facilitated glucose transporter member 1 (Homo sapiens) (P11166 whole entry): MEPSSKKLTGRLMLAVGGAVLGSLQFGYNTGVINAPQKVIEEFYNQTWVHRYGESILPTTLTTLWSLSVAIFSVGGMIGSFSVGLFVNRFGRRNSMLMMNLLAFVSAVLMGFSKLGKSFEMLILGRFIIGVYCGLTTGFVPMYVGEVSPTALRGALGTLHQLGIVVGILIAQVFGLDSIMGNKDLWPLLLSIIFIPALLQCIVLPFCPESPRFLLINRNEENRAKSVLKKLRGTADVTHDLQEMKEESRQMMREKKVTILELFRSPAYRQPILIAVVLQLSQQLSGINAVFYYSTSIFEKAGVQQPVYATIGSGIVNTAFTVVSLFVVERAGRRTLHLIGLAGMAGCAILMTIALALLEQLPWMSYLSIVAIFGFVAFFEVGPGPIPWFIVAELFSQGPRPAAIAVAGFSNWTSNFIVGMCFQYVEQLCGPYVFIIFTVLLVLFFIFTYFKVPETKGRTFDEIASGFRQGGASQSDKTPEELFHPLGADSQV

| SMILES | inhibition [%] |
| --- | --- |
| COC(=O)Nc1ccc(-c2ccc(C(=O)NC3CCN(C[C@H](O)c4ccnc5ccc(OC)cc45)CC3)cc2)c(C)c1 | 0.51 |
| Nc1nc(N)c2cc(NS(=O)(=O)c3ccc(-c4ccccc4)cc3)ccc2n1 | 4.33 |
| O=C(Nc1cccc(-c2nn3ccccc3c2-c2ccnc(Nc3ccc(-c4cc[nH]n4)cc3)n2)c1)c1c(F)cccc1F | 6.17 |
| CN(CCCN(C)c1cc(NC(=O)c2ccc(F)cc2)ccn1)Cc1cccc(F)c1 | 5 |
| O=C(Nc1cccc(F)c1)N1CCC(NS(=O)(=O)c2ccc(Br)cc2)CC1 | 4.47 |
| COCCOc1cc(C)c(C2CCN(CCCCNC(=O)c3ccc(NC(=O)c4ccc(Cl)cc4)cc3)CC2)cc1C | 8.26 |
| COc1ccc(-c2cc(C(=O)N[C@@H](CC3CCCCC3)C(=O)NC3CCCc4ccccc43)ccc2O)cc1 (some centres undefined) | 0.11 |
| CCCCNC(=O)[C@H](CC1CCCCC1)NC(=O)c1ccc(O)c(-c2cccc(C(F)(F)F)c2)c1 | 2.16 |
| CC1CN(Cc2cccc(F)c2)CCN1c1ccc(NC(=O)c2cccs2)cc1 (centres undefined) | -0.87 |
| CCCC(C)NC(=O)c1cnn(-c2ccc(C(C)(C)C)cc2)c1OCc1ccc(Br)cc1 (centres undefined) | 4.76 |
| Nc1nc(N)c2c(ccc3c2ccn3Cc2cccc3ccccc23)n1 | 97.3 |
| FC(F)(F)c1ccc2[nH]c(-c3ccc(-c4ccc(CNCc5ccccc5)cc4)cc3)nc2c1 | 8.83 |
| CNC(=O)NC1=NC(C)(C)N(OCCCOc2cc(Cl)c(Cl)cc2Cl)C(N)=N1 | 11.5 |
| Cc1ccc(CNC(=O)[C@H](CC(C)C)Nc2cc(C)nc(NCc3ccccc3C)n2)cc1 | 4.3 |
